{"source": "ChEMBL document CHEMBL1961873", "about": "“Compounds: GSK PKIS; Assays: Nanosyn kinase panel” (2012)", "note": "Where “and” joins values, the source holds several entries; their conditions need not be identical. Equal entries are not always repeated.", "data": [{"target": "Tyrosine-protein kinase Fer (Homo sapiens) (UniProt P16591)", "sequence (P16591 whole entry, looked up)": "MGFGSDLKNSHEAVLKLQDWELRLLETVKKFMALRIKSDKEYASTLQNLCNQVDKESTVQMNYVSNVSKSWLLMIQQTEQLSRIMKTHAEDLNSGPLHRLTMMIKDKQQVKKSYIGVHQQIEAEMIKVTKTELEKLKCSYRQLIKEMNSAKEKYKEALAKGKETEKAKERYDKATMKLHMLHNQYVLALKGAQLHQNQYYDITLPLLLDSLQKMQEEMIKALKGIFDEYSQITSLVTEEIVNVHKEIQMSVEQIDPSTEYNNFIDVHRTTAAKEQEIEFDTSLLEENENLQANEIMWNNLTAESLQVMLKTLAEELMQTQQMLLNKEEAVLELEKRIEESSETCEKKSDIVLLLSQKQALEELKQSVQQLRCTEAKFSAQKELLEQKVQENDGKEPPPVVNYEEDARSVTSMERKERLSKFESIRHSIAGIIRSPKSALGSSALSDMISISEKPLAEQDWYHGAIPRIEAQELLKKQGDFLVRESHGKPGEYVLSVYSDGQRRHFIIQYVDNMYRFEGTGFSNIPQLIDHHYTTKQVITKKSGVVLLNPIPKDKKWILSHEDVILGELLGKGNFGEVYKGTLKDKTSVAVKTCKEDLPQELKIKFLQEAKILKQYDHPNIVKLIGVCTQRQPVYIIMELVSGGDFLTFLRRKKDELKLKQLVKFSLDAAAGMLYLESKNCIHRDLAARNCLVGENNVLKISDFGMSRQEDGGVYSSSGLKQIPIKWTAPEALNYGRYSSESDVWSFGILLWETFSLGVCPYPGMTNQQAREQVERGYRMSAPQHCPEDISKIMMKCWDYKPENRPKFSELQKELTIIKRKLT", "details": "at 1 µM", "values": [{"smiles": "CC1=C(C(=O)Nc2ccc3[nH]nc(C)c3c2)C(c2ccc(C(F)(F)F)cc2)CC(=O)N1", "note": "(configuration not stated)", "inhibition": "3.02%"}, {"smiles": "COc1cc(N2CCN(C(C)C)CC2)ccc1Nc1nc(Nc2cccc3ncccc23)c2cc[nH]c2n1", "inhibition": "44.4%"}, {"smiles": "COc1cc(Nc2ncc(-c3ccccc3)o2)cc(OC)c1", "inhibition": "3.14%"}, {"smiles": "COc1cccc(Nc2nccc(-c3cnn4ncccc34)n2)c1", "inhibition": "48%"}, {"smiles": "O=C(Nc1n[nH]c2nnc(-c3cccnc3)cc12)C1CC1", "inhibition": "0.68%"}, {"smiles": "CN1CCN(Cc2ccc(-c3cc4ncnc(Nc5ccc(OCc6cccc(F)c6)c(Cl)c5)c4s3)o2)CC1", "inhibition": "7.48% and 15.1%"}, {"smiles": "CCCNc1cccc(-n2ncc3c(N/N=C/c4ccncc4)ncnc32)c1", "inhibition": "9.15%"}, {"smiles": "CS(=O)(=O)Nc1ccc(-c2ccc3c(NC(=O)C4CC4)n[nH]c3c2)cc1", "inhibition": "11.5%"}, {"smiles": "COc1cccc(-n2ncc3c(N/N=C/c4ccc(C(=O)NCCN(C)C)cc4)ncnc32)c1", "inhibition": "1.12%"}, {"smiles": "O=C(O[C@H]1CN[C@H](C#Cc2cc3ncnc(Nc4ccc(OCc5cccc(F)c5)c(Cl)c4)c3s2)C1)N1CCOCC1", "inhibition": "5.25%"}, {"smiles": "O=C(O[C@H]1CN[C@H](C#Cc2cc3ncnc(Nc4ccc5c(cnn5Cc5ccccc5)c4)c3s2)C1)N1CCOCC1", "inhibition": "0.92%"}, {"smiles": "CCn1c(-c2nonc2N)nc2cncc(C(=O)NCCNC)c21", "inhibition": "3.14%"}, {"smiles": "O=C(O[C@H]1CN[C@H](C#Cc2cc3ncnc(Nc4ccc5c(ccn5Cc5cc(F)ccc5F)c4)c3s2)C1)N1CCOCC1", "inhibition": "5.55%"}, {"smiles": "c1ccc(-c2n[nH]cc2-c2ccnc(-c3ccc(OCCn4ccnc4)cc3)c2)nc1", "inhibition": "1.84%"}, {"smiles": "COc1cc2c(cc1Nc1nc(Nc3cccc(F)c3C(N)=O)c3cc[nH]c3n1)N(C(=O)CN1CCN(C(C)C)CC1)CC2", "inhibition": "53.2%"}, {"smiles": "CNC(=O)c1cncc(/C=C/c2ccccc2C)c1", "inhibition": "4.88%"}, {"smiles": "N#Cc1cccc(Nc2ncc(-c3ccccc3)o2)c1", "inhibition": "5.33%"}, {"smiles": "CCN1CCC(C(=O)Nc2n[nH]c3nnc(-c4cccc(F)c4F)cc23)CC1", "inhibition": "1.37%"}, {"smiles": "Nc1nonc1-c1nc2cnccc2n1C1CC1", "inhibition": "0.34% and 3.05%"}, {"smiles": "O=C1Nc2ccccc2/C1=C1\\CCc2cc(O)ccc21", "inhibition": "22.1%"}, {"smiles": "Fc1ccc(Nc2nccc(-c3c(-c4ccc(C(F)(F)F)cc4)nn4ncccc34)n2)cc1F", "inhibition": "4.28%"}, {"smiles": "CCS(=O)(=O)c1ccc(OC)c(Nc2ncc(-c3cccc(F)c3)o2)c1", "inhibition": "8.9%"}, {"smiles": "OCCCNc1nccc(-c2c(-c3ccc(F)cc3)nn3cc(C(F)(F)F)ccc23)n1", "inhibition": "2.56%"}, {"smiles": "CN(c1ccc(NC(=O)NCCN2CCOCC2)cc1)c1ccnc(Nc2ccc(CS(C)(=O)=O)cc2)n1", "inhibition": "20.6%"}, {"smiles": "Nc1nccc(-c2c(-c3ccc(F)cc3)ncn2C2CCNCC2)n1", "inhibition": "-1.75% and 3.19%"}, {"smiles": "CC1(C)CC(n2cnc(-c3ccc(F)cc3)c2-c2ccnc(N)n2)CC(C)(C)N1", "inhibition": "0.17%"}, {"smiles": "Cn1c(-c2nonc2N)nc2cnccc21", "inhibition": "6.7%"}, {"smiles": "COc1ccc2ncn(-c3cc(O[C@H](C)c4ccccc4C(F)(F)F)c(C(N)=O)s3)c2c1", "inhibition": "3.58%"}, {"smiles": "Cc1c2ccc(N(C)c3ccnc(Nc4cccc(S(N)(=O)=O)c4)n3)cc2nn1C", "inhibition": "74.1%"}, {"smiles": "CNC(=O)c1ncccc1Nc1nc(Nc2cc3c(cc2OC)CCCN3C(=O)CN(C)C)nc2[nH]ccc12", "inhibition": "80.1%"}, {"smiles": "COC(=O)Nc1nc2cc(Oc3ccc(NC(=O)Nc4ccccc4)cc3)ccc2[nH]1", "inhibition": "3.19%"}]}, {"target": "Tyrosine-protein kinase Fes/Fps (Homo sapiens) (UniProt P07332)", "sequence (P07332 whole entry)": "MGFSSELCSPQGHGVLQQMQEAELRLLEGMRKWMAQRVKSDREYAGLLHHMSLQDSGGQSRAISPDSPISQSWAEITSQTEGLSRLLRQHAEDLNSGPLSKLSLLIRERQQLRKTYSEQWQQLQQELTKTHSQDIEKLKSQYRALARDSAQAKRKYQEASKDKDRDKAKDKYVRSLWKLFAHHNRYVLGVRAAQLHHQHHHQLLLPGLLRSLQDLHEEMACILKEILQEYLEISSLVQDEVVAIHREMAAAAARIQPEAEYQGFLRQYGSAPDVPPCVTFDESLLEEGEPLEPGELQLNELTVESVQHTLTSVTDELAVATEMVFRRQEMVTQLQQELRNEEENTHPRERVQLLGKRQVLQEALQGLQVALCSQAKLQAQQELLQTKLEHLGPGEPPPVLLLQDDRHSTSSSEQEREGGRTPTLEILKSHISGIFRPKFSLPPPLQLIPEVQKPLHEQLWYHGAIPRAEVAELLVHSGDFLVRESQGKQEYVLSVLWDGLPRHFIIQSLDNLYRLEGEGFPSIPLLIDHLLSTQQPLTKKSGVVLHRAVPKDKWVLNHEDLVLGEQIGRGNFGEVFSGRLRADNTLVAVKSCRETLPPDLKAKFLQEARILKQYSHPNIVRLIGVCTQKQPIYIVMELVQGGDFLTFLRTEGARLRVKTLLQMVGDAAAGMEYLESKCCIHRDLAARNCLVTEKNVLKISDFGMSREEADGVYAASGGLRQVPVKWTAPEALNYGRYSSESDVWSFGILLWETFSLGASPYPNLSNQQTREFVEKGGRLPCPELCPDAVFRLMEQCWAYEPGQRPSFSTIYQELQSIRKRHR", "details": "at 0.1 µM", "values": [{"smiles": "CC1=C(C(=O)Nc2ccc3[nH]nc(C)c3c2)C(c2ccc(C(F)(F)F)cc2)CC(=O)N1", "note": "(configuration not stated)", "inhibition": "1.58%"}, {"smiles": "COc1cc(N2CCN(C(C)C)CC2)ccc1Nc1nc(Nc2cccc3ncccc23)c2cc[nH]c2n1", "inhibition": "0.44%"}, {"smiles": "COc1cc(Nc2ncc(-c3ccccc3)o2)cc(OC)c1", "inhibition": "3.89%"}, {"smiles": "COc1cccc(Nc2nccc(-c3cnn4ncccc34)n2)c1", "inhibition": "8.87%"}, {"smiles": "O=C(Nc1n[nH]c2nnc(-c3cccnc3)cc12)C1CC1", "inhibition": "-0.26%"}, {"smiles": "CN1CCN(Cc2ccc(-c3cc4ncnc(Nc5ccc(OCc6cccc(F)c6)c(Cl)c5)c4s3)o2)CC1", "inhibition": "2.89% and 4.05%"}, {"smiles": "CCCNc1cccc(-n2ncc3c(N/N=C/c4ccncc4)ncnc32)c1", "inhibition": "2.38%"}, {"smiles": "CS(=O)(=O)Nc1ccc(-c2ccc3c(NC(=O)C4CC4)n[nH]c3c2)cc1", "inhibition": "2.68%"}, {"smiles": "COc1cccc(-n2ncc3c(N/N=C/c4ccc(C(=O)NCCN(C)C)cc4)ncnc32)c1", "inhibition": "1.87%"}, {"smiles": "O=C(O[C@H]1CN[C@H](C#Cc2cc3ncnc(Nc4ccc(OCc5cccc(F)c5)c(Cl)c4)c3s2)C1)N1CCOCC1", "inhibition": "3.88%"}, {"smiles": "O=C(O[C@H]1CN[C@H](C#Cc2cc3ncnc(Nc4ccc5c(cnn5Cc5ccccc5)c4)c3s2)C1)N1CCOCC1", "inhibition": "-0.09%"}, {"smiles": "CCn1c(-c2nonc2N)nc2cncc(C(=O)NCCNC)c21", "inhibition": "4.48%"}, {"smiles": "O=C(O[C@H]1CN[C@H](C#Cc2cc3ncnc(Nc4ccc5c(ccn5Cc5cc(F)ccc5F)c4)c3s2)C1)N1CCOCC1", "inhibition": "3.3%"}, {"smiles": "c1ccc(-c2n[nH]cc2-c2ccnc(-c3ccc(OCCn4ccnc4)cc3)c2)nc1", "inhibition": "-0.05%"}, {"smiles": "COc1cc2c(cc1Nc1nc(Nc3cccc(F)c3C(N)=O)c3cc[nH]c3n1)N(C(=O)CN1CCN(C(C)C)CC1)CC2", "inhibition": "14%"}, {"smiles": "CNC(=O)c1cncc(/C=C/c2ccccc2C)c1", "inhibition": "2.38%"}, {"smiles": "N#Cc1cccc(Nc2ncc(-c3ccccc3)o2)c1", "inhibition": "0.93%"}, {"smiles": "CCN1CCC(C(=O)Nc2n[nH]c3nnc(-c4cccc(F)c4F)cc23)CC1", "inhibition": "-0.22%"}, {"smiles": "Nc1nonc1-c1nc2cnccc2n1C1CC1", "inhibition": "2.84% and 0.98%"}, {"smiles": "O=C1Nc2ccccc2/C1=C1\\CCc2cc(O)ccc21", "inhibition": "4.19%"}, {"smiles": "Fc1ccc(Nc2nccc(-c3c(-c4ccc(C(F)(F)F)cc4)nn4ncccc34)n2)cc1F", "inhibition": "3.21%"}, {"smiles": "CCS(=O)(=O)c1ccc(OC)c(Nc2ncc(-c3cccc(F)c3)o2)c1", "inhibition": "4.72%"}, {"smiles": "OCCCNc1nccc(-c2c(-c3ccc(F)cc3)nn3cc(C(F)(F)F)ccc23)n1", "inhibition": "1.95%"}, {"smiles": "CN(c1ccc(NC(=O)NCCN2CCOCC2)cc1)c1ccnc(Nc2ccc(CS(C)(=O)=O)cc2)n1", "inhibition": "2.04%"}, {"smiles": "Nc1nccc(-c2c(-c3ccc(F)cc3)ncn2C2CCNCC2)n1", "inhibition": "-3.81% and -0.12%"}, {"smiles": "CC1(C)CC(n2cnc(-c3ccc(F)cc3)c2-c2ccnc(N)n2)CC(C)(C)N1", "inhibition": "-0.11%"}, {"smiles": "Cn1c(-c2nonc2N)nc2cnccc21", "inhibition": "2.6%"}, {"smiles": "COc1ccc2ncn(-c3cc(O[C@H](C)c4ccccc4C(F)(F)F)c(C(N)=O)s3)c2c1", "inhibition": "-0.21%"}, {"smiles": "Cc1c2ccc(N(C)c3ccnc(Nc4cccc(S(N)(=O)=O)c4)n3)cc2nn1C", "inhibition": "15.2%"}, {"smiles": "CNC(=O)c1ncccc1Nc1nc(Nc2cc3c(cc2OC)CCCN3C(=O)CN(C)C)nc2[nH]ccc12", "inhibition": "44.3%"}, {"smiles": "COC(=O)Nc1nc2cc(Oc3ccc(NC(=O)Nc4ccccc4)cc3)ccc2[nH]1", "inhibition": "1.46%"}]}]}
